IMPase Li inh – IMPase inhibition in cells with lithium potentiation. CHO-M1 cells, IP1 TR-FRET (IP-One), carbachol + lithium. Potency, µM (top dose mostly 59.4 µM), for inactives: top-dose activity, negative = IMPase inhibition, actives largely listed as inhibitors. actives 0.35% (n = 210,000); active means well fitted inhibition curve with a large enough effect; inconclusive means small, poorly fitted or top-dose-only effect; inactive means no such curve, though single readings can be large or run the other way;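 further: IP1 builds up when IMPase is blocked and the TR-FRET signal falls; potency means the concentration at half of the fitted maximal effect; plate controls were basal vehicle for no effect and high inhibitor control for full effect; nearly all actives have a fitted effect of over 50% in size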
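IP1 accumulation measured by competitive TR-FRET in lysed CHO-M1 cells after 30 min compound exposure at 37C, with a small lithium addition to potentiate weak responses. Hill-equation AC50 from ratio and donor-channel data.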
IMPase inh – IMPase inhibition in cells; P97697; CHO-M1 cells, IP1 accumulation, HTRF TR-FRET ratio; inhibition (IP1 accumulation), % at 46.1 µM; 120,000 tested, under 10 active; AID 901; active means well fitted curve in the direction sought with a large enough effect in the signal ratio, not every such curve was filed as active; inconclusive means small, poorly fitted or top-dose-only effect, or a change in a side signal; inactive means no such curve, though single readings can be large or run the other way; the % refers to the signal ratio;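 further: cells stimulated with carbachol in lithium chloride buffer; plate controls were DMSO basal wells for no effect and reference inhibitor wells for full effect; higher means more IMPase inhibition seen as more IP1 and lower FRET ratio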
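Cellular IMPase inhibition is scored as a rise in cytosolic IP1, detected by competitive TR-FRET between d2-labelled IP1 and a europium anti-IP1 antibody. M1-expressing CHO cells were stimulated with carbachol for 30 min at 37C, with lithium (50 mM LiCl) present in the buffer.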
HPGD inh – inhibitors of human 15-hydroxyprostaglandin dehydrogenase (HPGD); P15428; actives 4.3% (n = 150,000); Potency, µM, without a hit: top-dose activity change, negative = inhibition, hits mostly inhibitors; purified HPGD, NADH fluorescence kinetic, PGE2 substrate; further: potency means the concentration at half of the fitted maximal effect
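20 nM HPGD preincubated 15 min at room temperature with compound in 50 mM Tris-HCl pH 8, 0.01% Tween 20. Started with 1 mM NAD+ and 30 uM prostaglandin E2; NADH fluorescence (360/450 nm) read 5 times over 30-s intervals, last minus first.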
PNC assembly inh – blocks assembly of the perinucleolar compartment; AID 2417; actives 3.1% (n = 140,000); activity change (PNC), negative = inhibition, % at 10 µM; PC3M PTB-GFP, PNC prevalence imaging, 16 h; hits give low values;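 active means readout at or below -70, meaning at least 70% loss of cells showing the perinucleolar compartment, a nuclear body marking cancer cells; inconclusive means readout between -30 and a set limit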;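 further: plate controls were DMSO wells for no effect and camptothecin positive control wells for full effect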
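Compounds are pinned in duplicate onto adhered PC3M cells stably expressing GFP-tagged PTB and incubated 16 h at 37 C. Cells are then fixed, nuclei stained with Hoechst, and PNC-positive cells counted.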
ALDH1A1 block – blocks purified human ALDH1A1 activity. P00352. Purified ALDH1A1, NADH fluorescence, propionaldehyde substrate. Potency, µM (series often up to 75.3 µM), without a hit: top-dose activity, negative = inhibition, usual class: inhibitors. actives 7.3% (n = 220,000). AID 1030;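 further: potency means the concentration at half of the fitted maximal effect; plate controls were no enzyme wells and a reference inhibitor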
Target sequence (P00352 whole entry, looked up): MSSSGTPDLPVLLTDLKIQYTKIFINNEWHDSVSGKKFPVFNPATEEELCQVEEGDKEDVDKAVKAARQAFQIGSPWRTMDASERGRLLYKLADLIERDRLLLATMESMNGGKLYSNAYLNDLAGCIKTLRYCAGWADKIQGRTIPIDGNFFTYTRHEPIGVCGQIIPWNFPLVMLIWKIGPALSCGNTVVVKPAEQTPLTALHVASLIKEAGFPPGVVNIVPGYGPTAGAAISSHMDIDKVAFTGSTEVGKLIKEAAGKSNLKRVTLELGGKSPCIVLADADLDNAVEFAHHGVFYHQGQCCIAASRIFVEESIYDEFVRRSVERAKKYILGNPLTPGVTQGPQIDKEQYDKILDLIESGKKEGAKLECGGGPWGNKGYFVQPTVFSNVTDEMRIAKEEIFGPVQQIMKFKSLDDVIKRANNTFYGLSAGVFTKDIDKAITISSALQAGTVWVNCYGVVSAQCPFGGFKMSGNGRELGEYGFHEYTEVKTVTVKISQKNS
Numbers without * were called inactive; [ ] = remark or other dose. Sampled rows, rich in hits. Any-hit rate of the full collection: about 11%. Unless noted, the call rests on the fitted dose curve; in most records, active means well fitted inhibition curve with a large enough effect (not every such curve was filed as active); inconclusive means small, poorly fitted or top-dose-only effect, or another doubt; inactive means no such curve, though single readings can be large or run the other way. Unless noted, on the % scale 0 is the no-effect control and ±100 the full control effect.

`COc1ccccc1/C=C/C=N/n1c(-c2n[nH]c3c2CCC3)n[nH]c1=S` gave ALDH1A1 block 8.91µM*.
For Cc1ccc(/C=c2\sc3nc(-c4ccco4)nn3c2=O)o1 the results were IMPase Li inh inconclusive, IMPase inh 0.0, HPGD inh 17.8µM*, PNC assembly inh inconclusive and ALDH1A1 block 3.55µM*.
Screening COC(=O)C1=C(C(=O)OC)[C@@H]2N(Cc3ccccc3)c3ccccc3[C@@]23C[C@@H](C(=O)OC)N(S(=O)(=O)c2ccc(Br)cc2)C3=N1 returned IMPase Li inh -2.3%, HPGD inh -8.3% and ALDH1A1 block -2.4%[13.5 µM].
CC1=C(C(=O)N(C)C)C(c2ccc(Cl)c(Cl)c2)NC(=O)N1 (centres undefined) was read as IMPase Li inh -4.8%[38.3 µM], IMPase inh 12.2, HPGD inh -11.3%, PNC assembly inh inconclusive and ALDH1A1 block -2.6%.
`CCC(=O)N(Cc1cc(=O)[nH]c2ccccc12)c1ccc(C)cc1` gave ALDH1A1 block -12.1%.
`CC1CCCC(C)N1C(=O)CSc1nnnn1Cc1ccccc1` (centres undefined) gave IMPase Li inh -3.5%[38.3 µM], IMPase inh 6.6, HPGD inh -4.9%, PNC assembly inh 31.5 and ALDH1A1 block -10.0%.
Screening N#CC1=C(N)OC2=C(C(=O)CCC2)[C@]12C(=O)N(CC(N)=O)c1ccccc12 returned IMPase inh -0.4, PNC assembly inh inconclusive and ALDH1A1 block 8.9%.
For Nc1nc2c(c(=O)[nH]1)N=C(CNc1ccc(C(=O)NC(CCC(=O)O)C(=O)O)cc1)CN2 (centres undefined) the results were IMPase Li inh 14.9%, IMPase inh 7.9, HPGD inh inconclusive and ALDH1A1 block inconclusive.
`CC(C)NC(=O)COc1ccc(OCc2ccccc2)cc1` gave IMPase Li inh 8.9% and ALDH1A1 block 2.2%.
For CCN(CC)S(=O)(=O)c1cc(NC(=O)CSc2nnc(-c3cccs3)o2)ccc1C the results were IMPase Li inh 6.2%, IMPase inh 5.6, HPGD inh -15.5%, PNC assembly inh -1.3 and ALDH1A1 block -2.2%.
Screening CCNC(=S)N1CCN(c2ccc([N+](=O)[O-])cc2)CC1 returned IMPase Li inh -3.1%[38.3 µM], IMPase inh 3.4, HPGD inh -9.9%, PNC assembly inh 13.5 and ALDH1A1 block 3.16µM*.
For Cc1cccc(CCNC(=O)CN(C)S(=O)(=O)c2ccc3c(c2)c(=O)n(C)c(=O)n3C)c1 the results were IMPase Li inh -8.6%[38.3 µM], IMPase inh 0.3, HPGD inh -10.7%, PNC assembly inh 11.1 and ALDH1A1 block -8.4%.
Cc1sc2ccccc2[n+]1CCC(=O)O was read as IMPase Li inh 0.2%, HPGD inh -3.0% and ALDH1A1 block 5.2%[13.5 µM].
CCCc1nnc(SCc2ccc(OCC)cc2)n1N was read as IMPase Li inh 4.1%[38.3 µM], IMPase inh -5.0, HPGD inh 28.2µM*, PNC assembly inh -17.8 and ALDH1A1 block -1.1%.
CC(CCc1ccccc1)NS(=O)(=O)c1ccccc1 (centres undefined) was read as IMPase Li inh -6.1%[38.3 µM], IMPase inh 1.5, HPGD inh -10.6%, PNC assembly inh inconclusive and ALDH1A1 block 10µM*.
Screening COc1cccc2cc(C(=O)N3C(C)CCCC3C)c(=O)oc12 (centres undefined) returned IMPase Li inh -4.3%, IMPase inh 7.1, HPGD inh 28.2µM*, PNC assembly inh 19.2 and ALDH1A1 block -8.1%.
CCCOc1ccc(N2C(=O)CC(NCCc3ccc(S(N)(=O)=O)cc3)C2=O)cc1 (centres undefined) was read as IMPase Li inh -3.7%[38.3 µM], IMPase inh 11.6, HPGD inh -6.4%, PNC assembly inh -1.3 and ALDH1A1 block 7.94µM*.
`CCc1nnc(NC(=O)CSc2nnc(-c3cccnc3)n2C)s1` gave IMPase Li inh 1.7% and ALDH1A1 block 2.2%.
`O=C(NNS(=O)(=O)c1ccccc1)C1CCN(S(=O)(=O)c2ccc(Cl)cc2)CC1` gave IMPase Li inh 5.5%, IMPase inh -14.0, HPGD inh -3.2%, PNC assembly inh -100.0* and ALDH1A1 block -3.2%.
`COc1ccc(/C=C/C(=O)c2ccc(C)s2)cc1` gave IMPase Li inh 5.4%, IMPase inh -6.1, HPGD inh inconclusive and ALDH1A1 block inconclusive.

High-throughput results deposited in PubChem BioAssay by National Center for Advancing Translational Sciences (NCATS).
